Screens as filed in PubChem.
Compounds with a hit are over-represented: about 3% of the library has one in this group of screens.
OvCa metastasis: blocks SKOV3ip1 adhesion and invasion in omental model | AID 1963576 | hit rate 0.1% among 46,000 | SKOV3ip1-GFP adhesion/invasion on 3D omental model, fluorescence | Potency, µM (series often up to 45.8 µM), for the others: at the highest dose activity change, negative = inhibition, usual class: inhibitors;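 also: potency is read from the fitted curve at half-maximal effect; plate controls were DMSO wells for no effect and tomatine positive control wells for full effect; nearly all actives have a fitted effect of over 65% in size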
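qHTS, 4-pt dose (0.36-46 umol/L); SKOV3ip1-GFP, 1,200 cells/well, no FBS; primary omental fibroblast/mesothelial co-culture 48 h pre-grown; 2 h RT + 16 h 37 C; PBS wash, 4% PFA; GFP count 488/509 nm.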
PMP22 txn: PMP22 gene transcription modulation; AID 1508649; Potency, µM (doses to about 57.5 µM), for inactives: top-dose activity change, negative = inhibition, most hits filed as inhibitors; S16 Pmp22-F2sN Schwann cells, FLuc/NLuc coincidence luminescence, 24 h; hit rate 2% among 43,000; active = clear falling dose curves in both reporters; inconclusive = both reporters move, but less clearly or upward; inactive = either reporter flat; the % is the NLuc reporter signal; also: potency is read from the fitted curve at half-maximal effect; % is scaled to controls: 0 for no effect and ±100 for the full control effect
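Rat S16 Pmp22-F2sN cells, 500-1,000/well in phenol red-free DMEM + 10% FBS, compound-treated 24 h (37C, 5% CO2). Luminescence: FLuc read, Stop&Glo added, NLuc read.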
p53null 32C kill: selectivity test: cytotoxicity in p53 null cells, permissive temperature. H1299-neo p53 null cells, ATP luminescence, 24 h, 32C. Potency, µM (top dose mostly 46.1 µM), inactives show top-dose activity change, negative = cytotoxicity, actives largely listed as cytotoxic. hit rate 0.62% among 55,000;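 also: potency is read from the fitted curve at half-maximal effect; 0% = DMSO only and -100% = full killing by 100 µM tamoxifen; nearly all actives have a fitted effect of over 55% in size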
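H1299-neo, 600 cells/well; overnight 37C; cpd up to 46 uM, 24 h at 32C; ATPlite luminescence after 20 min RT; normalized to DMSO (0%) and tamoxifen 100 uM (100% kill); Hill-fit AC50.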
p53null 39C kill: selectivity test: cytotoxicity in p53 null cells, nonpermissive temperature; hit rate 0.97% among 55,000; Potency, µM (doses to about 46.1 µM), without a hit: at the highest dose activity, negative = cell killing, usual class: cytotoxic; H1299 p53-null (neo) cells, 39C, ATPlite viability, 24 h;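 also: potency is read from the fitted curve at half-maximal effect; 0% = DMSO only and -100% = full killing by 100 µM tamoxifen; nearly all actives have a fitted effect of over 50% in size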
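Temperature-shift cytotoxicity format: compound titrations on p53-null or A138V-expressing H1299 cells held 24 hr at 39C, cell ATP then measured, AC50 from Hill model.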
mTORC1 inh: reduces mTORC1 signaling in Tsc2 and p53 null MEF cells. Tsc2-/- p53-/- MEF, phospho-rpS6 immunofluorescence/PI, 24 h. Potency, µM (doses to about 38.3 µM), inactives show at the highest dose activity change, negative = inhibition, usual class: inhibitors. hit rate 0.78% among 44,000. AID 493208;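 also: potency is read from the fitted curve at half-maximal effect; plate controls were DMSO for no effect and rapamycin for full effect; nearly all actives have a fitted effect of over 50% in size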
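Immunofluorescence of rpS6 phosphorylation in Tsc2-/-, p53-/- MEFs after 24 h compound exposure, normalized to propidium iodide signal. Activity is expressed as % positive cells, thresholded with 7.5 nM rapamycin.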
S16 viability: cytotoxicity in S16 Pmp22-F2sN Schwann cells | AID 1508642 | S16 Pmp22-F2sN Schwann cells (luciferase reporters placed in the Pmp22 gene) viability, CellTiter-Glo, 24 h | hit rate 0.48% among 43,000 | Potency, µM (top dose mostly 57.5 µM), for the others: at the highest dose activity change, negative = cytotoxicity, actives largely listed as cytotoxic; also: potency is read from the fitted curve at half-maximal effect; % is scaled to controls: 0 for no effect and ±100 for the full control effect; nearly all actives have a fitted effect of over 65% in size
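Seed 500-1,000 S16 Pmp22-F2sN cells per well in phenol-red-free DMEM with 10% heat-inactivated FBS; pin-add 23 nL compound; incubate 24 h at 37C; add CellTiter-Glo, wait 15 min protected from light; read luminescence.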
NLuc saturating: NanoLuc enzyme inhibition artifact for PMP22 screen; shares compounds with PMP22 txn; Secreted NLuc enzyme (filtered S16 cell medium), Nano-Glo luminescence; Potency, µM (titrated, usually from 57.5 µM), without a hit: at the highest dose activity change, negative = inhibition, actives largely listed as inhibitors; hit rate 4% among 690; AID 1508638; also: potency is read from the fitted curve at half-maximal effect; % is scaled to controls: 0 for no effect and ±100 for the full control effect
NLuc Km ctr: inhibits NanoLuc under Km conditions, PMP22 counter-screen | Potency, µM (titrated, usually from 57.5 µM), for inactives: at the highest dose activity change, negative = inhibition, hits mostly inhibitors | secreted NLuc enzyme, coelenterazine luminescence, Km conditions | hit rate 5% among 690 | shares compounds with PMP22 txn; also: potency is read from the fitted curve at half-maximal effect; % is scaled to controls: 0 for no effect and ±100 for the full control effect
FLuc ctr PMP22: counter-screen for PMP22 expression modulators: firefly luciferase inhibition. shares compounds with PMP22 txn. purified P. pyralis FLuc, luminescence, 10 min. Potency, µM (doses to about 57.5 µM), without a hit: at the highest dose activity, negative = inhibition, hits mostly inhibitors. 690 tested, under 10 active; also: % of control where 0% means no effect
Target sequence (P08659 whole entry, looked up): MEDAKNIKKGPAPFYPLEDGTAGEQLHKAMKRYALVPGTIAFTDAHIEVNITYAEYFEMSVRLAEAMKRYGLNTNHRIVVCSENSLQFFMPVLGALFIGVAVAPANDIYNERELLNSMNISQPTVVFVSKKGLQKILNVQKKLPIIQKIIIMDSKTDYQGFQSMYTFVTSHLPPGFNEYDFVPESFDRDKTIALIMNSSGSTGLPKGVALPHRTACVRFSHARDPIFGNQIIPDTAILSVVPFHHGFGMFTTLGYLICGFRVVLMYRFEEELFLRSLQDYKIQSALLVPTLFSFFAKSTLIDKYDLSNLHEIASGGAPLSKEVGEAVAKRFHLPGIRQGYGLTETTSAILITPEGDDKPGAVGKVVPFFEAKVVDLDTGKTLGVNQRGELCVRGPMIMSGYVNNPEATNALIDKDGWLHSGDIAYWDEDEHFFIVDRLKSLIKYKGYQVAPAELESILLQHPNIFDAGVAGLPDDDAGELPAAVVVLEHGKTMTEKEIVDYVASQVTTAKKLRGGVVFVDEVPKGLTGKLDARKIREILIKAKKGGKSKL
S16 viab conf: S16 Schwann cell cytotoxicity, confirmatory; shares compounds with PMP22 txn; S16 Schwann cells viability, CellTiter-Glo ATP luminescence, 24 h; Potency, µM (series often up to 57.5 µM), for the others: at the top dose activity change, negative = viability loss, actives largely listed as cytotoxic; hit rate 7% among 690; also: potency is read from the fitted curve at half-maximal effect; % is scaled to controls: 0 for no effect and ±100 for the full control effect
PMP22 txn conf: confirmation of modulators of PMP22 gene transcription in S16 cells. Potency, µM (highest dose often 57.5 µM), for the others: at the top dose activity change, negative = inhibition, usual class: inhibitors. S16 Schwann cells Pmp22-F2sN, dual luciferase, 24 h. hit rate 22% among 690. shares compounds with PMP22 txn. AID 1508646; active = clear falling dose curves in both reporters; inconclusive = both reporters move, but less clearly or upward; inactive = either reporter flat; the % is the FLuc reporter signal; also: potency is read from the fitted curve at half-maximal effect
PMP22 prot conf: confirmation of modulators of rat PMP22 protein expression; shares compounds with PMP22 txn; S16 Schwann cells Pmp22-HiBiT, luminescence, 48 h; Potency, µM (doses to about 27.9 µM), for inactives: top-dose activity change, negative = inhibition, hits mostly inhibitors; 95 tested, under 10 active; AID 1508647
Target sequence (P25094 whole entry, looked up): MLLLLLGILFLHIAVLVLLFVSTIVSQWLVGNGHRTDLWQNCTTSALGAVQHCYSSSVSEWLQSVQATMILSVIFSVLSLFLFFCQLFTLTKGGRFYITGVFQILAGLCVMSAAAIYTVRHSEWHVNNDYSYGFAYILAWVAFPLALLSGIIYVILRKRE
Active calls of the source: *; i = inactive; u = inconclusive; x = not tested or not shown. Unless noted, calls follow the shape of the dose curve; as a rule, active = well fitted curve in the direction sought with a large enough effect; inconclusive = small, poorly fitted or top-dose-only effect, or another doubt; inactive = no such curve, though single readings can be large; an effect the other way counts as inactive or inconclusive.

SMILES | OvCa metastasis | PMP22 txn | p53null 32C kill | p53null 39C kill | mTORC1 inh | S16 viability | NLuc saturating | NLuc Km ctr | FLuc ctr PMP22 | S16 viab conf | PMP22 txn conf | others
CCOc1ccc(CCNc2ncnc3onc(C)c23)cc1OCC | 7% | 4.7µM* | 2% | -4% | u | -24% | -12% | -5% | -3% | -7% | -28%
CC(=O)Nc1cccc(-c2nnc(SCC(=O)c3cc([N+](=O)[O-])ccc3Cl)o2)c1 | 8% | 14µM* | 10% | u | u | -1% | 12µM* | 7.7µM* | u | u | 18µM*
Cc1oc(-c2cccc(Cl)c2)nc1CN1CCCC(C(=O)NCc2ccc(F)cc2)C1 (centres undefined) | 17% | u | -1% | u | 3% | -16% | x | x | x | x | x
Cc1ccc(C)c(NC(=O)CSc2c3c(nc4ccc(Cl)cc24)CCCC3)c1 | 3% | 15µM* | 1% | -20% | 2% | 1% | -20% | -7% | 5% | 0% | u
Cc1ccc(S(=O)(=O)C(CNC(=O)C(=O)NCCc2ccc(Cl)cc2)c2ccco2)cc1 (centres undefined) | 25% | -57% | 1% | -12% | -1% | -29% | x | x | x | x | x
CCOc1ccc(-c2cccc(NS(=O)(=O)c3ccc(C)s3)c2)nn1 | 3% | -3% | -1% | -3% | 0% | -1% | x | x | x | x | x
CCN(CC)c1cc(C)c2cc(NC(=O)/C=C/c3ccccc3Cl)ccc2n1 | u | 12µM* | -3% | u | u | u | u | -17% | -24% | u | u
CCOC(=O)N1CCN([N+]([O-])=NOc2cc(ON=[N+]([O-])N3CCN(C(=O)OCC)CC3)c([N+](=O)[O-])cc2[N+](=O)[O-])CC1 | 21% | x | x | x | x | x | x | x | x | x | x
CC(C)n1nc(-c2ccc3oc(N)nc3c2)c2c(N)ncnc21 | 7% | x | x | x | x | x | x | x | x | x | x
CCCCOc1ccc(C(C)NC(=O)c2cccc(Nc3nc4ccccc4n4nnnc34)c2)cc1 (centres undefined) | 0% | 5.3µM* | -3% | -5% | 2% | u | -8% | 5% | -8% | 27µM* | 10µM*
CCc1ccc(NCc2cc3cc(OC)c(OC)cc3n(CC(=O)Nc3cc(C)ccc3C)c2=O)cc1 | i | 11µM* | 7% | -15% | 2% | 8% | -11% | 9% | -1% | -10% | u
CC(=O)c1ccc(N2CCN(S(=O)(=O)c3cc(-c4onc(C)c4C)ccc3C)CC2)cc1 | -9% | 10µM* | -10% | -19% | -14% | -15% | u | u | -1% | -9% | -18%
CCOC(=O)c1cnc2c(Cl)cccc2c1NCCN1CCOCC1 | -9% | -17% | -15% | 19% | 0% | 6% | x | x | x | x | x
OCCn1cc(-c2ccc3c(c2)CCC3=NO)c(-c2ccncc2)n1 | 12% | x | x | x | x | x | x | x | x | x | x
Cc1cccc(Nc2nc3c(S(=O)(=O)c4ccc(Br)cc4)nnn3c3ccsc23)c1C | -23% | 12µM* | 2% | u | 5% | -4% | -17% | u | 11% | 7% | u
Clc1ccc(-c2noc3ncnc(N4CCCCC4)c23)cc1 | -3% | 12µM* | 4% | -4% | -24% | -21% | -7% | 5% | -5% | -7% | -38%
O=S(=O)(N=Cc1c(O)ccc2ccccc12)c1cccs1 | 23% | x | x | x | x | x | x | x | x | x | x
COc1ccc(-n2nc3c(N4CCCC(C(=O)NCc5ccccc5C)C4)nnc(C)c3c2C)cc1 (centres undefined) | u | 13µM* | u | 16µM* | 5.2µM* | 25µM* | -3% | -1% | 0% | 22µM* | u
COc1cc(F)c(C(C)C)cc1-c1ccc(C(F)(F)F)cc1CN1C(=O)O[C@H](c2cc(C(F)(F)F)cc(C(F)(F)F)c2)[C@@H]1C | -14% | x | x | x | x | x | x | x | x | x | x
Cn1cnc(-c2cc3nccc(Oc4ccc(NC(=S)NC(=O)Cc5ccccc5)cc4F)c3s2)c1 | 8% | x | x | x | x | x | x | x | x | x | x
COc1nc(C)cnc1NS(=O)(=O)c1cccnc1-c1ccc(-c2nnco2)cc1 | -3% | x | x | x | x | x | x | x | x | x | x
CCn1nnc2c(N3CCOCC3)nc(-c3ccc(NC(=O)Nc4ccc(C(=O)N5CCN(C)CC5)cc4)cc3)nc21 | -16% | x | x | x | x | x | x | x | x | x | x
Cc1oc(-c2cccc(Cl)c2)nc1CN1CCC(C(=O)NC(C)c2ccccc2)CC1 (centres undefined) | 11% | u | -6% | -28% | 0% | -10% | x | x | x | x | x
CCc1nn2c(=O)cc(COC(=O)c3ccccc3NC(=O)COc3ccccc3C)nc2s1 | -38% | -29% | -4% | 14% | 0% | 40% | x | x | x | x | x
COc1ccc(C(=O)Nc2ccc3nc(N4CCC(C)CC4)cc(C)c3c2)cc1 | 0% | -7% | u | u | -8% | 14% | x | x | x | x | x
CCC(C)n1c(=N)c(C(=O)NC2CCCC2)cc2c(=O)n3ccccc3nc21 (centres undefined) | -12% | 9.5µM* | -8% | 36% | -2% | -3% | -17% | -5% | 5% | u | -31%
O=C(Cn1cnc2onc(-c3ccc(Cl)cc3)c2c1=O)Nc1ccc(F)cc1 | -13% | u | 9% | -3% | -5% | -17% | x | x | x | x | x
